# Results taken from a collection of fitness landscapes (doi:10.1016/j.celrep.2020.107928).
# Over roughly 81,000 sequences, “one-hybrid fitness for binding parS DNA” has its median near -0.17; the highest 2% begin near 0.51. The sample as a whole holds a higher share of the highest values than the screen did.
# B1: Caulobacter ParB omega fusion; a variant is named by its letters at X, in order, B8GW30 (parent)
# chain: MESVVVGEPGMSEGRRGLGRGLSALLGEVDAAPAQAPGEQLGGSREAPIEILQRNPDQPRRTFREEDLEDLSNSIREKGVLQPILVRPSPDTAGEYQIVAGERAWRAAQRAGLKTVPIMVRELDDLAVLEIGIIENVQRADLNVLEEALSYKVLMEKFERTQENIAQTIGKSXSHVANXMRLLXLPDEVQSYLVSGELTAXHARAIAAAADPVALAKQIIEGGLSVRETEALARKAPNLSAGKSKGGRPPRVKDTDTQALESDLSSVLGLDVSIDHRGSTGTLTITYATLEQLDDLCNRLTRGI
# Variants of: B1
# Test: one-hybrid fitness for binding parS DNA (scaled: cognate 1, non-cognate 0); higher = stronger binding
# Conditions: with parS DNA site
# How it was run: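 Pre- and post-selection plasmids were Illumina-sequenced, three replicate libraries were pooled, and any variant with under 10 reads was removed. The libraries were Caulobacter ParB with four specificity codons randomised, selected in E. coli USO through a HIS3 reporter whose site is 19 bp from the promoter. Cells grew 48 hours at 37°C on M9 without histidine, with 0.1 mM IPTG and 5 mM 3-AT. Fitness is the log change in variant-to-wild-type read ratio, rescaled against cognate and non-cognate.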
row,Variant,one-hybrid fitness for binding parS DNA
1,EDER,≤ 0.2
2,KRAT,≤ 0.2
3,DYVS,≤ 0.2
4,MMHG,≤ 0.2
5,SFLE,≤ 0.2
6,PRQV,≤ 0.2
7,RTNY,0.659
8,RTDY,0.437
9,RSNY,0.496
10,DVRM,≤ 0.2
11,RAWQ,≤ 0.2
12,RAWF,0.245
13,RACR,≤ 0.2
14,RACK,≤ 0.2
15,RARK,≤ 0.2
16,RARC,0.921
17,RAHC,0.983
18,RAHY,0.472
19,RARR,≤ 0.2
20,RAWC,0.927
21,RAHQ,≤ 0.2
22,RACC,0.962
23,CWYT,≤ 0.2
24,HLQT,≤ 0.2
25,YDQM,≤ 0.2

row,Variant,one-hybrid fitness for binding parS DNA
1,VCTK,≤ 0.2
2,QSGL,≤ 0.2
3,IVAE,≤ 0.2
4,SVEV,≤ 0.2
5,VAFA,≤ 0.2
6,TVDW,≤ 0.2
7,EQMM,≤ 0.2
8,RALR,≤ 0.2
9,RAQP,≤ 0.2
10,RAYC,0.99
11,RASD,≤ 0.2
12,RASP,≤ 0.2
13,RASC,0.973
14,RAYF,0.264
15,RALM,0.34
16,RAYK,≤ 0.2
17,RAQH,0.211
18,RALC,0.968
19,RAQC,0.987
20,WCQR,≤ 0.2
21,CHEL,≤ 0.2
22,DWAG,≤ 0.2
23,PWPN,≤ 0.2
24,IYAV,≤ 0.2
25,YPAT,≤ 0.2

row,Variant,one-hybrid fitness for binding parS DNA
1,WGPT,≤ 0.2
2,KAKV,≤ 0.2
3,PNIE,≤ 0.2
4,TVLI,≤ 0.2
5,CNIV,≤ 0.2
6,KLAN,≤ 0.2
7,DLHL,≤ 0.2
8,LCNK,≤ 0.2
9,PFMG,≤ 0.2
10,SAPW,≤ 0.2
11,DGTW,≤ 0.2
12,RSMT,0.813
13,RGMT,0.457
14,RTMQ,0.208
15,RKMT,0.824
16,RTMF,0.245
17,RDMT,≤ 0.2
18,RRMF,≤ 0.2
19,RKMF,≤ 0.2
20,RRMQ,≤ 0.2
21,RRMT,0.6
22,RKMY,0.386
23,RTMT,0.935
24,AQDS,≤ 0.2
25,QQQY,≤ 0.2

row,Variant,one-hybrid fitness for binding parS DNA
1,PPNS,≤ 0.2
2,GHCG,≤ 0.2
3,VYPW,≤ 0.2
4,TWKG,≤ 0.2
5,RLMK,≤ 0.2
6,RFMT,0.754
7,RPMT,≤ 0.2
8,RIMT,0.878
9,RLMQ,≤ 0.2
10,REMT,≤ 0.2
11,RIMK,≤ 0.2
12,RLMT,0.955
13,RCMT,0.921
14,RFMF,0.245
15,RIMF,0.247
16,DFMT,≤ 0.2
17,FHRK,≤ 0.2
18,ACEY,≤ 0.2
19,KYCS,≤ 0.2
20,TTLF,≤ 0.2
21,SFCW,≤ 0.2
22,HHQT,≤ 0.2
23,SRMA,≤ 0.2
24,QDSQ,≤ 0.2
25,KLPC,≤ 0.2

row,Variant,one-hybrid fitness for binding parS DNA
1,IKAG,≤ 0.2
2,HGIV,≤ 0.2
3,RMMT,0.874
4,RMMK,≤ 0.2
5,RMMF,0.247
6,RHMT,0.87
7,RHMR,≤ 0.2
8,RAMT,0.878
9,RAMP,≤ 0.2
10,RAMN,0.41
11,RHML,≤ 0.2
12,MMTS,≤ 0.2
13,SEPR,≤ 0.2
14,ENLY,≤ 0.2
15,PAVK,≤ 0.2
16,IFRK,≤ 0.2
17,PDML,≤ 0.2
18,THSD,≤ 0.2
19,RTDK,≤ 0.2
20,RTQP,≤ 0.2
21,RTCC,0.959
22,RTWM,0.381
23,RTCD,≤ 0.2
24,RTWR,0.207
25,RTQC,0.974

row,Variant,one-hybrid fitness for binding parS DNA
1,RTDQ,≤ 0.2
2,RTCN,0.451
3,RTWC,0.985
4,RTDC,0.887
5,RTQN,0.442
6,QNHE,≤ 0.2
7,TINS,≤ 0.2
8,DDHK,≤ 0.2
9,RPGE,≤ 0.2
10,IIHE,≤ 0.2
11,QARI,≤ 0.2
12,RTHR,≤ 0.2
13,RTGK,≤ 0.2
14,RTNM,0.301
15,RTHF,0.277
16,RTGQ,≤ 0.2
17,NTRC,≤ 0.2
18,RTHC,0.978
19,RTNP,≤ 0.2
20,RTRR,≤ 0.2
21,RTGC,0.955
22,RTNC,0.914
23,RTRC,0.826
24,TEQT,≤ 0.2
25,PSDC,≤ 0.2

row,Variant,one-hybrid fitness for binding parS DNA
1,TTIK,≤ 0.2
2,QTTK,≤ 0.2
3,EMYT,≤ 0.2
4,YMPG,≤ 0.2
5,QGVI,≤ 0.2
6,THDM,≤ 0.2
7,QTRR,≤ 0.2
8,WHQG,≤ 0.2
9,HQDG,≤ 0.2
10,SMLR,≤ 0.2
11,LTRA,≤ 0.2
12,KPYW,≤ 0.2
13,DMSV,≤ 0.2
14,RTYN,0.424
15,RTLC,0.982
16,RTLH,0.232
17,RTYC,0.982
18,RTYH,0.266
19,RTLP,≤ 0.2
20,RTSP,≤ 0.2
21,RTSC,0.969
22,RTSH,≤ 0.2
23,CTCV,≤ 0.2
24,NAVT,≤ 0.2
25,MEVR,≤ 0.2

row,Variant,one-hybrid fitness for binding parS DNA
1,QGIP,≤ 0.2
2,IPHS,≤ 0.2
3,RCLS,1.04
4,RSLD,≤ 0.2
5,RPLS,≤ 0.2
6,RSLS,1.01
7,RSLN,0.443
8,RCLH,0.258
9,TPGP,≤ 0.2
10,ASSQ,≤ 0.2
11,LTSY,≤ 0.2
12,PADA,≤ 0.2
13,RMVS,1.04
14,RMKN,0.432
15,RMKS,0.832
16,RMKH,0.24
17,RMVD,≤ 0.2
18,RMVN,0.422
19,LRAY,≤ 0.2
20,TDIK,≤ 0.2
